According to publication PMC7862700, “An all-to-all approach to the identification of sequence-specific readers for epigenetic DNA modifications on cytosine”:

How the values were obtained:
Test in all cases: DAPPL (digital affinity profiling via proximity ligation, sequencing); 10 mM Tris-HCl pH 7.5, 50 mM NaCl, 1 mM DTT, 4% glycerol, room temperature, 30 min; GST-TFs on glutathione beads, 16-mer random dsDNA library, 0.1% formaldehyde crosslink after washing; high values mean tight binding
[1] = target: T1, FEV (Homo sapiens, UniProt Q99581 1-238); settings: protein: recombinant; tags: N-terminal GST; dsDNA, one strand shown
T1 sequence: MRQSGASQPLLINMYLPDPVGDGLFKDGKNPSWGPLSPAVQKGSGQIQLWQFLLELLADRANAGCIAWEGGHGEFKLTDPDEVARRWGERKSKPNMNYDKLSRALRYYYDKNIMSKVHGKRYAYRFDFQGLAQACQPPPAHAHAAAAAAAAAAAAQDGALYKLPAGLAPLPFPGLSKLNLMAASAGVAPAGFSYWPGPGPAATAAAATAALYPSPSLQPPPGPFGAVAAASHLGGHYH
In short: (§1)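 Each value of binding signal is a hexamer's read frequency for a factor divided by the same hexamer's frequency in the tag-only sample. Barcoded, bead-captured GST fusions of human transcription factors made in yeast were pooled with that sample and incubated with 200 nmole of a random double-stranded 16-mer DNA library in Tris/NaCl/DTT/glycerol buffer at room temperature for 30 min. Washing, 0.1% formaldehyde crosslinking, proximity ligation, PCR and Illumina NextSeq500 sequencing followed.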

[2] = target: ETV5 (Homo sapiens, UniProt P41161 1-510); settings: protein: recombinant; tags: N-terminal GST; dsDNA, one strand shown
Chain of ETV5 (P41161 whole entry): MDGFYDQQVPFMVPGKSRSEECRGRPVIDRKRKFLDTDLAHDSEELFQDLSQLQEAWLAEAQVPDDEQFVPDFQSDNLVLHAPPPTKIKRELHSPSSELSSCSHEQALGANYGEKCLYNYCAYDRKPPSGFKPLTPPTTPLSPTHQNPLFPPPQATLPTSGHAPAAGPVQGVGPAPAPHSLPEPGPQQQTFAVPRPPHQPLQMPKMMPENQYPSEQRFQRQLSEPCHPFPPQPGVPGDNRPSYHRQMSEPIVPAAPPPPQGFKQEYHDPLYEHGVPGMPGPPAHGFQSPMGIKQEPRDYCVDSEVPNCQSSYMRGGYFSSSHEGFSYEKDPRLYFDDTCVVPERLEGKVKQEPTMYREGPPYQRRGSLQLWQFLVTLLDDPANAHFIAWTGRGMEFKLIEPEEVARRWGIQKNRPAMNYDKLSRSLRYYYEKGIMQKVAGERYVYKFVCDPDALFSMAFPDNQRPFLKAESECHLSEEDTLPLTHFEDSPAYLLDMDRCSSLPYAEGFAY
In short: as §1

[3] = target: HSF1 (Homo sapiens, UniProt Q00613 1-529); settings: protein: recombinant; tags: N-terminal GST; chain copies: 3; dsDNA, one strand shown
Chain of HSF1 (Q00613 whole entry): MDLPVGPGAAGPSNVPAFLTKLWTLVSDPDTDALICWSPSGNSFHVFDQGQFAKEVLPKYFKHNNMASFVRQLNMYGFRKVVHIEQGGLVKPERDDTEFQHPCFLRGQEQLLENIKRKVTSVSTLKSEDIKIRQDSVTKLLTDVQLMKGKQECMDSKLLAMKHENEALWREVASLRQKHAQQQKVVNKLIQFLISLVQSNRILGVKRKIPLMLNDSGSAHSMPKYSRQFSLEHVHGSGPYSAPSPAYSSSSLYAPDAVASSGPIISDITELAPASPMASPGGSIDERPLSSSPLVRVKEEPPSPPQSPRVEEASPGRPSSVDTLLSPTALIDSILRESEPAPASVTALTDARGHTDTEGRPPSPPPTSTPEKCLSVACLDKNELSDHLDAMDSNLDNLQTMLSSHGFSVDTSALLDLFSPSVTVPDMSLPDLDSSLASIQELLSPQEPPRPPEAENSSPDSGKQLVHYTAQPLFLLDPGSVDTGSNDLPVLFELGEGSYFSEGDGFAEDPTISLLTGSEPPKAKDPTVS
In short: as §1

[4] = target: T2, SPIC (Homo sapiens, UniProt Q8N5J4 1-248); settings: protein: recombinant; tags: N-terminal GST; dsDNA, one strand shown
T2 sequence: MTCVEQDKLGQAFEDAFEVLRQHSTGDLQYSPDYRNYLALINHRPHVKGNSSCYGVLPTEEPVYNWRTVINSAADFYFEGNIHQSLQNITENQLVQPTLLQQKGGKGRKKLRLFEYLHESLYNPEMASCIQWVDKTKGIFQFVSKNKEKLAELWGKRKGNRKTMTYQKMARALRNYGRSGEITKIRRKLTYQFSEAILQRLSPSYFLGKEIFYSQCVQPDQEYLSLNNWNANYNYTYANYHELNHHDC
In short: as §1

[5] = target: ELF4 (Homo sapiens, UniProt Q99607 1-663); settings: protein: recombinant; tags: N-terminal GST; dsDNA, one strand shown
Chain of ELF4 (Q99607 whole entry): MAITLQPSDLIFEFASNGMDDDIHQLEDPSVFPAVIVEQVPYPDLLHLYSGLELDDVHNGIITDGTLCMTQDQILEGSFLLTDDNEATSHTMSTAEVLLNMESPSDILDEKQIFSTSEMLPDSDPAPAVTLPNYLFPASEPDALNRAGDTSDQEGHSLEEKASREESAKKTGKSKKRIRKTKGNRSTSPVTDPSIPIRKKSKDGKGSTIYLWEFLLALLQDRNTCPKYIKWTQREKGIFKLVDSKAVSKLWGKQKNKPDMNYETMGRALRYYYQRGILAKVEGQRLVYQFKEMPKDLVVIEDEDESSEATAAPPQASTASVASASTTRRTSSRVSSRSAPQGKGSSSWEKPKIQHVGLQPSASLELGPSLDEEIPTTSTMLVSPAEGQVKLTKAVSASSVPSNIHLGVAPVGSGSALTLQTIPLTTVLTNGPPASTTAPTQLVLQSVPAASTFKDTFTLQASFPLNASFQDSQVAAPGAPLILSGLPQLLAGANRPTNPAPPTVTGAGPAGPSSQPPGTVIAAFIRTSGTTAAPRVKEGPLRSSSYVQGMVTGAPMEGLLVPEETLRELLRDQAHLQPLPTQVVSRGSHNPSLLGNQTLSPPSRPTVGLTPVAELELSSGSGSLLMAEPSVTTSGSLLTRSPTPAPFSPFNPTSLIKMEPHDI
In short: as §1

[6] = target: T3, ELK4 (Homo sapiens, UniProt P28324-2 1-405); settings: protein: recombinant; tags: N-terminal GST; dsDNA, one strand shown
T3 sequence: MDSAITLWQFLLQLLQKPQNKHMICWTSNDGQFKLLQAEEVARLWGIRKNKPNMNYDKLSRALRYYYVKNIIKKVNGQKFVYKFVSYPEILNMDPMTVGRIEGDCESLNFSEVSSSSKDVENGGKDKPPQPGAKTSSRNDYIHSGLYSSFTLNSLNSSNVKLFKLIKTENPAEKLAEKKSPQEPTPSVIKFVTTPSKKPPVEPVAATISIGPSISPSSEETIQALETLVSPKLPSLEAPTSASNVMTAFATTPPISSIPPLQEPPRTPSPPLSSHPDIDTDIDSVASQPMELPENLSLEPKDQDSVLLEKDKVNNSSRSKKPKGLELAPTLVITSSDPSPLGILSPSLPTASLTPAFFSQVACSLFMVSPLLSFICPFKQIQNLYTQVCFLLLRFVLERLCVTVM
In short: as §1

[7] = target: T4, ETV2 (Homo sapiens, UniProt O00321 1-342); settings: protein: recombinant; tags: N-terminal GST; dsDNA, one strand shown
T4 sequence: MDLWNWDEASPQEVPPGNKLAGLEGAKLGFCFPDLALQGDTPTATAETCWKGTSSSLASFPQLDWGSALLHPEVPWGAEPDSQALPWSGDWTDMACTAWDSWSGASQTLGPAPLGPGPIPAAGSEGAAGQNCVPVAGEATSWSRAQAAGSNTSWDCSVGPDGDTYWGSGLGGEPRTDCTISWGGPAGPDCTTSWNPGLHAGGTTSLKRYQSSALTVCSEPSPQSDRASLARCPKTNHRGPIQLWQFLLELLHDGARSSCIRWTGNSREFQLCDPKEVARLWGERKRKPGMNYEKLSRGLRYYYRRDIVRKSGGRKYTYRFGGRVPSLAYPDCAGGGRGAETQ
In short: as §1

[8] = target: T5, ELF3 (Homo sapiens, UniProt P78545 1-371); settings: protein: recombinant; tags: N-terminal GST; dsDNA, one strand shown
T5 sequence: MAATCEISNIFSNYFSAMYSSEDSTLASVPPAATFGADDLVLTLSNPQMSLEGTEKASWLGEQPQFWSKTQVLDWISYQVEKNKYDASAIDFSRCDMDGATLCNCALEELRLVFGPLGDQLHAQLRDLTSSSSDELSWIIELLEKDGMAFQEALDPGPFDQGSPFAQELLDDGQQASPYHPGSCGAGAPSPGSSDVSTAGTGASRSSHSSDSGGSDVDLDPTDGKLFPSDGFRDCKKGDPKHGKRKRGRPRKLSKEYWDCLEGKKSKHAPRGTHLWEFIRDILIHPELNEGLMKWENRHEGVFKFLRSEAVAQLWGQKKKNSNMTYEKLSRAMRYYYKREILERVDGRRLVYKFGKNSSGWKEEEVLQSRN
In short: as §1

[9] = target: CRX (Homo sapiens, UniProt O43186 1-299); settings: protein: recombinant; tags: N-terminal GST; dsDNA, one strand shown
Chain of CRX (O43186 whole entry): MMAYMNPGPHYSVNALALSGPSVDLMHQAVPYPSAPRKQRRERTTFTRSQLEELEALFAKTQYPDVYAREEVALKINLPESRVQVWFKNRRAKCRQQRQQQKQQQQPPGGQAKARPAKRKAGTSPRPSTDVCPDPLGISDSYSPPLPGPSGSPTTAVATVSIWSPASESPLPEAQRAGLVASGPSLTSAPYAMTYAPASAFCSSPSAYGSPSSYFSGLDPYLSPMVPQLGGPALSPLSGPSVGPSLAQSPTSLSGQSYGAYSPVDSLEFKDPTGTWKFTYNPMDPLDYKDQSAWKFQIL
In short: as §1

[10] = target: ETV1 (Homo sapiens, UniProt P50549 1-477); settings: protein: recombinant; tags: N-terminal GST; dsDNA, one strand shown
Chain of ETV1 (P50549 whole entry): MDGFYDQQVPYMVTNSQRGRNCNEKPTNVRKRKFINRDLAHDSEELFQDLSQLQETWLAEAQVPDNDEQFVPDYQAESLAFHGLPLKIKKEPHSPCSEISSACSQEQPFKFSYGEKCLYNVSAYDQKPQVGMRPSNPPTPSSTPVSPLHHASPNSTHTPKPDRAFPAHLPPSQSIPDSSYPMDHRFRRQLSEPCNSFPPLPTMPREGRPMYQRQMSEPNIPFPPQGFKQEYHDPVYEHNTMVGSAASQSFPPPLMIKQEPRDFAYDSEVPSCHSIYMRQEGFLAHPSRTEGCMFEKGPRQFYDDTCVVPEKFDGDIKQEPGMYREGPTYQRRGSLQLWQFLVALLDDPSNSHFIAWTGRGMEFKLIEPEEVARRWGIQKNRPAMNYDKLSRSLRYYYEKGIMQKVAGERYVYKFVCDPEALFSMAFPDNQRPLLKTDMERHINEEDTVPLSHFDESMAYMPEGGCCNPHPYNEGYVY
In short: as §1

[11] = target: T6, ERF (Homo sapiens, UniProt P50548 1-548); settings: protein: recombinant; tags: N-terminal GST; dsDNA, one strand shown
T6 sequence: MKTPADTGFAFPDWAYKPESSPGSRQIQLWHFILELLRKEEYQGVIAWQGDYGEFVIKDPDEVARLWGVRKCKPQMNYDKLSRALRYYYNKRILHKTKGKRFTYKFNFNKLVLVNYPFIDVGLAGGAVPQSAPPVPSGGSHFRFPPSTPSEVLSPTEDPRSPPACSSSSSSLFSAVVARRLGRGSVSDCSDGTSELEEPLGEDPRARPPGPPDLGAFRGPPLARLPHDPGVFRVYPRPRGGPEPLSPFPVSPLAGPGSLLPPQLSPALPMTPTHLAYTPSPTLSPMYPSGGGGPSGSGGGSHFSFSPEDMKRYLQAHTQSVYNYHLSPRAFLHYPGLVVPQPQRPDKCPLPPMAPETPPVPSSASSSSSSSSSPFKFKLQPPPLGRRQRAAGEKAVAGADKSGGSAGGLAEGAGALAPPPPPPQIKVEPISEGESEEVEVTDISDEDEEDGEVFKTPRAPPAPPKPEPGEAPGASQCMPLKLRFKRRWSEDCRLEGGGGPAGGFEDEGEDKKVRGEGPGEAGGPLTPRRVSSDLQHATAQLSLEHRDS
In short: as §1

[12] = target: T7, ETV3L (Homo sapiens, UniProt Q6ZN32 1-361); settings: protein: recombinant; tags: N-terminal GST; dsDNA, one strand shown
T7 sequence: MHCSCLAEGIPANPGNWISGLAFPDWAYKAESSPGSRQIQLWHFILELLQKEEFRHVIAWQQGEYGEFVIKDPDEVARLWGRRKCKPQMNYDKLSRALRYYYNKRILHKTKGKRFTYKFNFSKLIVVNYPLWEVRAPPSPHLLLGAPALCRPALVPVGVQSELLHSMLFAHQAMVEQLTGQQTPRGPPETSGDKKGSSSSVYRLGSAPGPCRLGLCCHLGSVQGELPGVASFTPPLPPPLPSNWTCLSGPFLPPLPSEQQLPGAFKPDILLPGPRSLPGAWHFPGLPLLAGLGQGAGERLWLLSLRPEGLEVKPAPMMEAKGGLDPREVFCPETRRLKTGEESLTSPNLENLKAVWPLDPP
In short: as §1

[13] = target: T8, ETS2 (Homo sapiens, UniProt P15036 1-469); settings: protein: recombinant; tags: N-terminal GST; dsDNA, one strand shown
T8 sequence: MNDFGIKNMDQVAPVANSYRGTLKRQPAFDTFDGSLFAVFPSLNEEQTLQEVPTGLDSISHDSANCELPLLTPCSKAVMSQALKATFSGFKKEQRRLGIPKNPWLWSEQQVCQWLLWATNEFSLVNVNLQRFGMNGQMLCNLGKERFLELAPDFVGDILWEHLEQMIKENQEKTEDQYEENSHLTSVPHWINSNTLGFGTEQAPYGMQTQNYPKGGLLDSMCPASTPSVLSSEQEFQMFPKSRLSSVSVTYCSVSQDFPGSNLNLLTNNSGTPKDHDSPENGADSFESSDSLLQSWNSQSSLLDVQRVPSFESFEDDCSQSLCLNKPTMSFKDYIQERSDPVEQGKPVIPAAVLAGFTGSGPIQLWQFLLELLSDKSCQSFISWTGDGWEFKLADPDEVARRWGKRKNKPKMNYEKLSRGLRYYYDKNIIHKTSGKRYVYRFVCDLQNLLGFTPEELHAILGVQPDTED
In short: as §1

[14] = target: T9, SPDEF (Homo sapiens, UniProt O95238 1-335); settings: protein: recombinant; tags: N-terminal GST; dsDNA, one strand shown
T9 sequence: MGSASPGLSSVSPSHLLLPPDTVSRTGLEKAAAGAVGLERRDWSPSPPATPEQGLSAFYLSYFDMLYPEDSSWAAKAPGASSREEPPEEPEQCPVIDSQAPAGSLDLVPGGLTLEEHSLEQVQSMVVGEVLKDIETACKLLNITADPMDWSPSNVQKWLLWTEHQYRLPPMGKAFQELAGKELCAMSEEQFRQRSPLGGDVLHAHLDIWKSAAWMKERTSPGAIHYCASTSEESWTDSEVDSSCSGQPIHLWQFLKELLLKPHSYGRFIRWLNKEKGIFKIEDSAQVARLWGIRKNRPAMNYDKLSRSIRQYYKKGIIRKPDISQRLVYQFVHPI
In short: as §1

[15] = target: T10, ETV7 (Homo sapiens, UniProt Q9Y603 1-341); settings: protein: recombinant; tags: N-terminal GST; dsDNA, one strand shown
T10 sequence: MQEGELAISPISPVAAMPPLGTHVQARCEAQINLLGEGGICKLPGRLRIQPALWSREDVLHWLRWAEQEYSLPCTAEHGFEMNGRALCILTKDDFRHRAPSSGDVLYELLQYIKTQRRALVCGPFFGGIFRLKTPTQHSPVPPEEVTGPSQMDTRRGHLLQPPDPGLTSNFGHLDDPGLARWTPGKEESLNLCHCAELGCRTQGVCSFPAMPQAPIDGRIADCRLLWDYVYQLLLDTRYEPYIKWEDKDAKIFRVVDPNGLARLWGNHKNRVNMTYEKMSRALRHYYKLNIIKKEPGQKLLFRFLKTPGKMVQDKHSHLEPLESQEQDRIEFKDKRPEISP
In short: as §1

[16] = target: T11, ELF5 (Homo sapiens, UniProt Q9UKW6-2 1-255); settings: protein: recombinant; tags: N-terminal GST; dsDNA, one strand shown
T11 sequence: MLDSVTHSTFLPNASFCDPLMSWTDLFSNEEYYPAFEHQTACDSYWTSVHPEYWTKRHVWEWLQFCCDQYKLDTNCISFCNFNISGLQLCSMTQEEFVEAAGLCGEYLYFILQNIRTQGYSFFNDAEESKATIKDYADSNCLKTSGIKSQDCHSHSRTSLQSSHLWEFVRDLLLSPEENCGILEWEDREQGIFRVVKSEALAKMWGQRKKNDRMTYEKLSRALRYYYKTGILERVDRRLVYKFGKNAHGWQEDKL
In short: as §1

[17] = target: T12, ETV3 (Homo sapiens, UniProt P41162-2 1-143); settings: protein: recombinant; tags: N-terminal GST; dsDNA, one strand shown
T12 sequence: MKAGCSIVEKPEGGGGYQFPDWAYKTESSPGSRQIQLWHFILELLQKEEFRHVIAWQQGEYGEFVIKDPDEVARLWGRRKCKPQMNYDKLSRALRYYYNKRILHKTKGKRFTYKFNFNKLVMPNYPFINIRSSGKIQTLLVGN
In short: as §1

[18] = target: ETV6 (Homo sapiens, UniProt P41212 1-452); settings: protein: recombinant; tags: N-terminal GST; dsDNA, one strand shown
Chain of ETV6 (P41212 whole entry): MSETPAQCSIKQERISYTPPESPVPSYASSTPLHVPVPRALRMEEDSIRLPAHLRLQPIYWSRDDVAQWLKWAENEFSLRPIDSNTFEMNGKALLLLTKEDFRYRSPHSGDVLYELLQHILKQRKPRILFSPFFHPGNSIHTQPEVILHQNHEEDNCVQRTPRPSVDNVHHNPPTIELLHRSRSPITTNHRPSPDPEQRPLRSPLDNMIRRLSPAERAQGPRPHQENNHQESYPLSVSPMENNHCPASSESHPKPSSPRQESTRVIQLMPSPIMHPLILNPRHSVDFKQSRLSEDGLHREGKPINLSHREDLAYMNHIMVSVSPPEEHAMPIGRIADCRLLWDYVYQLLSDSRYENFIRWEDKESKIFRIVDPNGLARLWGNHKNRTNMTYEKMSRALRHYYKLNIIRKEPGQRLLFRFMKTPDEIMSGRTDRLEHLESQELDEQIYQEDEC
In short: as §1

For AATGTC, the binding signal [1] was 1.19 fold enrichment (6-mer frequency, TF over GST control), the binding signal [2] was 1.23 fold enrichment (6-mer frequency, TF over GST control) and the binding signal [3] was 1.14 fold enrichment (6-mer frequency, TF over GST control). For the same sequence, the binding signal [4] was 1.41 fold enrichment (6-mer frequency, TF over GST control), the binding signal [5] was 1.21 fold enrichment (6-mer frequency, TF over GST control) and the binding signal [6] was 1.32 fold enrichment (6-mer frequency, TF over GST control). The binding signal [7] was 1.15 fold enrichment (6-mer frequency, TF over GST control), the binding signal [8] was 1.36 fold enrichment (6-mer frequency, TF over GST control) and the binding signal [9] was 1.04 fold enrichment (6-mer frequency, TF over GST control). The binding signal [10] was 1.14 fold enrichment (6-mer frequency, TF over GST control), the binding signal [11] was 1.17 fold enrichment (6-mer frequency, TF over GST control) and the binding signal [12] was 1.22 fold enrichment (6-mer frequency, TF over GST control). The binding signal [13] was 1.27 fold enrichment (6-mer frequency, TF over GST control), the binding signal [14] was 1.36 fold enrichment (6-mer frequency, TF over GST control) and the binding signal [15] was 1.23 fold enrichment (6-mer frequency, TF over GST control). The binding signal [16] was 1.38 fold enrichment (6-mer frequency, TF over GST control), the binding signal [17] was 1.23 fold enrichment (6-mer frequency, TF over GST control) and the binding signal [18] was 1.21 fold enrichment (6-mer frequency, TF over GST control).
